A selection: hits, their analogues and other compounds. The true share with any hit is near 9.2%.
Rab9 prom act: activates the Rab9 promoter; 2.8% of 320,000 active; Potency, µM (highest dose often 9.22 µM), for inactives: top-dose activation, negative = inhibition, usual class: activators; AID 485297; Huh7 Rab9 promoter-luciferase reporter, luminescence, 24 h; note: % of control where 0% means no effect; nearly all actives have a fitted effect of over 60% in size
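Cells were plated at 1500 per well in reduced-serum medium with 10% FBS and left 2 h. Compound in DMSO was then added for 24 h at 37 °C. Reporter signal was read by luminescence after 10 min with luciferase detection reagent.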
FLuc modulator: inhibits or activates purified firefly luciferase, miR-21 counter-screen; 6.9% of 360,000 active; purified FLuc, Km substrates, luminescence inhibition; Potency, µM (titrated, usually from 57.5 µM), for inactives: at the highest dose activity change, negative = inhibition, most hits filed as inhibitors; AID 588342;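 note: plate controls were vehicle for no effect and reference inhibitor for full effect; nearly all actives have a fitted effect of over 55% in size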
Target sequence (P08659 whole entry, looked up): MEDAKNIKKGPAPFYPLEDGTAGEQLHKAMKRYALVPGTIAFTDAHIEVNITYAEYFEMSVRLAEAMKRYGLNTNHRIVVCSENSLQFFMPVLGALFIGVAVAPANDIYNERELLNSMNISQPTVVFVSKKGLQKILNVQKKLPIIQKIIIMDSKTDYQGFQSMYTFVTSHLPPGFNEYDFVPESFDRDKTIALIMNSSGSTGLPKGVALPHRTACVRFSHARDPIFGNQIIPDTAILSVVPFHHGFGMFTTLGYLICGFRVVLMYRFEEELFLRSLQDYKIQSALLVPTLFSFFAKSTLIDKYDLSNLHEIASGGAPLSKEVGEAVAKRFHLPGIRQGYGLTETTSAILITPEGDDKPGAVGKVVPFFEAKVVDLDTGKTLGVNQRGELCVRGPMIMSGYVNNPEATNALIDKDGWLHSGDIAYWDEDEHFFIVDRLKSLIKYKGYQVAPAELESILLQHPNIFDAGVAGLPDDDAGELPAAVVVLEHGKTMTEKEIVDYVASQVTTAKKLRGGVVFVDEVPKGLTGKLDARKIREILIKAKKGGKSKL
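Biochemical qHTS of compounds, final roughly 60 µM downward over six points, against 10 nM purified firefly luciferase using Km concentrations of substrates (10 uM D-luciferin, 10 uM ATP) in Tris acetate pH 7.5 buffer; luminescence output.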
SMN2 splice up: SMN2 splice variant enhancement; HEK293 SMN2-luciferase splicing reporter, luminescence, 30-36 h; Potency, µM (series often up to 46.1 µM), inactives show at the highest dose activity change, positive = activation, actives largely listed as activators; 2.8% of 210,000 active; note: % of control where 0% means no effect; nearly all actives have a fitted effect of over 55% in size
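qHTS luciferase splicing reporter: luminescence rises when SMN2 exon 7 is included in transfected HEK293 cells. Compound exposure lasted 30-36 h at 37C, with 4.5 mM final sodium butyrate as control, followed by a ONE-Glo read.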
ELG1 DNA repair: ELG1-dependent DNA repair inhibition; 2.3% of 330,000 active; Potency, µM (highest dose often 46.1 µM), without a hit: at the highest dose activity change, negative = inhibition, most hits filed as inhibitors; HEK293T ELG1-luciferase reporter, luminescence, 16 h; DNA damage induced by 5-fluorouridine; AID 504467; note: % is set by controls: 0 for no effect and ±100 for the full control effect; nearly all actives have a fitted effect of over 55% in size
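Cells (2,000 per well) received 5-fluorouridine plus test compound or DMSO and were incubated 16 hr at 37 °C, 5% CO2. Luciferase activity was read by luminescence 30 min after ONE-Glo addition; signal suppression marked inhibition of damage-induced ELG1 function.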
ELG1 genotox: inducers of genotoxicity in HEK293T ELG1-luciferase cells | HEK293T ELG1-luciferase reporter, luminescence, 16 h | Potency, µM (series often up to 46 µM), without a hit: at the top dose activity change, positive = activation, actives largely listed as activators | 1.3% of 330,000 active | AID 504466; note: % of control where 0% means no effect; nearly all actives have a fitted effect of over 60% in size
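Quantitative HTS format in 1536-well plates. HEK293T ELG1-luciferase reporter cells receive test compound and are incubated 16 hr at 37 °C, 5% CO2; ONE-Glo added, 30 min room temperature, then luminescence read.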
NPC1 promoter act: activates the NPC1 promoter; Huh7 NPC1 promoter luciferase reporter, 24 h; 2.4% of 320,000 active; AID 485313; Potency, µM (top dose mostly 9.22 µM), for the others: at the top dose activation, usual class: activators; note: % of control where 0% means no effect; nearly all actives have a fitted effect of over 60% in size
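Huh7 reporter cells (NPC1 promoter driving luciferase) are dosed with compound for 24 h at 37 °C, 5% CO2; luciferase detection reagent is then added and luminescence measured after 10 min at ambient temperature.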
The depositor's hits bear a star; ? = inconclusive; . = no result given; [ ] = dose if it differs, or a comment. Calls come from the whole dose curve; as a rule, active = well fitted curve in the direction sought with a large enough effect; inconclusive = small, poorly fitted or top-dose-only effect, or another doubt; inactive = no such curve, though single readings can be large; an effect the other way counts as inactive or inconclusive. Potency is the fitted concentration of half-maximal effect.

SMILES	Rab9 prom act	FLuc modulator	SMN2 splice up	ELG1 DNA repair	ELG1 genotox	NPC1 promoter act
CCOc1ccc2oc(C(=O)N(C)CC(=O)Nc3ccc(OCC)c(OCC)c3)c(C)c2c1	2%	6%	.	?	-1%	-7%
CCOC(=O)Cc1csc(NC(=S)NC(=O)c2ccc(Cl)cc2)n1	-10%	12µM*	-1%	?	0%	-7%
CNS(=O)(=O)c1cn(CC(=O)NCc2cccc(OC)c2)cc1S(=O)(=O)NC	1%	2%	.	28%	1%	-4%
O=C(Nc1ccc(Oc2ccccc2)cc1)N[C@@H](Cc1ccccc1)C(=O)O	0%	-5%	.	12%	0%	0%
Cc1c(N=Cc2nc3ccccc3[nH]2)c(=O)n(-c2ccccc2)n1C	8%	13µM*	-35%	?	0%	14%
O=C(Nc1nc2cc3c(cc2s1)OCO3)C1CC1	28%	?	.	14%	9%	?
O=C(/C=C/c1ccccc1[N+](=O)[O-])NCc1ccc(Cl)cc1	-4%	-3%	-10%	-7%	-2%	-2%
CCOc1ccc(Cn2ccnc2)cc1[N+](=O)[O-]	-3%	-1%	4%	?	3%	3%
COc1ccccc1Nc1nnc(SCC(=O)NC2CC2)s1	2%	-9%	.	?	7%	-1%
Cc1cc(C(=O)COC(=O)C2=COCCO2)c(C)n1-c1cccc(F)c1	0.56µM*	1.9µM*	.	?	?	1.4µM*
Cc1nnsc1C(=O)N/N=C/c1ccccc1	-2%	-6%	19%	18%	1%	1%
COC(=O)c1cc(-c2ccc(OC)cc2F)nc2nc(SC)[nH]c(=O)c12	2%	15µM*	.	1%	0%	3%
COc1ccc(S(=O)(=O)Nc2cc(Sc3ncn[nH]3)c(O)c3ccccc23)cc1	-5%	?	-95%	23µM*	-35%	0%
O=C(c1cccnc1)N1CCCc2ccccc21	7%	3%	-3%	13%	3%	1%
COc1nc(N)c(C#N)c(-c2ccc(N(C)CCC#N)cc2)c1C#N	-1%	-2%	.	16µM*	-7%	0%
CCN1CCN(Cc2ccc(NC(=O)c3ccc(C)c(NC(=O)c4nccnc4N)c3)cc2C(F)(F)F)CC1	-13%	?	.	?	-9%	-5%
Cc1cccc(NC(=O)c2nc[nH]c2C(=O)NCCCCNC(=O)c2[nH]cnc2C(=O)Nc2cccc(C)c2)c1	.	.	.	5.2µM*	-5%	.
c1ccc(Nc2nc(-c3ccccc3)ns2)cc1	1.3µM*	2.1µM*	.	?	1.8µM*	1.8µM*
O=c1c2ccccc2nc(-c2ccco2)n1Cc1ccccc1	.	13µM*	?	.	.	.
BrC(=C\c1ccccc1)/C=N/Nc1nc(N2CCOCC2)nc(N2CCOCC2)n1	-4%	2%	-12%[1.84 µM]	16µM*	-3%	-4%
CCc1ccc(-c2cc(C(=O)NN3CCOCC3)c3ccccc3n2)cc1	3%	4.8µM*	1%	?	3%	10%
Cc1nc2ccc(NC(=O)Cc3c(F)cccc3Cl)cc2s1	2.5µM*	4.8µM*	.	?	?	2.8µM*
O=C(N/N=C/c1cc(O)ccc1[N+](=O)[O-])c1ccc2c(c1)OCCO2	2µM*	0.6µM*	.	?	?	?
